From PubChem
GPR151 activ: activators of human GPR151, primary screen, cell-based, PathHunter beta-arrestin, luminescence | G-protein coupled receptor 151 (Homo sapiens), Q8TDV0 | PathHunter beta-arrestin GPR151 cells | activation, % at 11.2 µM | actives 1% (n = 650,000) | AID 1508602, 2020; in the data active means activation above about 4.9%
TEAD-YAP block: TEAD-YAP interaction inhibition, primary screen, TEAD-YAP interaction inhibitor project, luminescence, HEK-TIYL cells | TEAD-Gal4/YAP UAS-luciferase luminescence | actives 1.4% (n = 640,000) | AID 1259422, 2018 | inhibition, % at 9.12 µM; in the data active means inhibition above about 32%
MITF inh: MITF inhibitors, primary screen, biochemical, AlphaScreen, human; Microphthalmia-associated transcription factor (Homo sapiens), O75030; AlphaScreen MITF homodimerization, bead proximity signal; inhibition, % at 2.6 µM; actives 0.91% (n = 650,000); in the data active means inhibition above about 50%
Target sequence (O75030 whole entry, looked up): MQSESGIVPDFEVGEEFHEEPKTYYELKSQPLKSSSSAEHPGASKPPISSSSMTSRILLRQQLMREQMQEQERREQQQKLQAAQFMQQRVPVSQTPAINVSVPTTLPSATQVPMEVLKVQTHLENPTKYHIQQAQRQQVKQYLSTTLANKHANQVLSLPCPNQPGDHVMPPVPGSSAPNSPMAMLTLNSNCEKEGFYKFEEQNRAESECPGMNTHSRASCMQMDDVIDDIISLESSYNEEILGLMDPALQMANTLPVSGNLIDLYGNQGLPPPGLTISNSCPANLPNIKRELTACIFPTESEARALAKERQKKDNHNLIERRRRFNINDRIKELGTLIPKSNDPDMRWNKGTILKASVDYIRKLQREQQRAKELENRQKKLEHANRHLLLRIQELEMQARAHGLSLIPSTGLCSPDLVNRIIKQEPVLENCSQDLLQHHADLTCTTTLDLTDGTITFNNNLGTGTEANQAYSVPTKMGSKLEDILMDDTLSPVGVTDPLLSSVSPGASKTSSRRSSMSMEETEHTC
FBW7 act: FBW7 E3 ligase activators, primary screen, biochemical, AlphaScreen, human | F-box/WD repeat-containing protein 7 (Homo sapiens), Q969H0 | AlphaScreen FBW7–phospho-cyclin E peptide binding, activator screen | normalized activity (activation), % at 26.1 µM | actives 0.13% (n = 650,000) | AID 1259310, 2017; in the data active means normalized activity above about 1.9%;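 further: purified mutant Fbw7 with reduced substrate affinity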
Each line names hits and unclear results; the compound was inactive in the other large screens. The list is not random: actives were taken first. Their share in the collection is about 3.4%.

CCC(Sc1nc2n[nH]c(C)c2c(=N)n1-c1cccc(Cl)c1)C(=O)N1CCCC1 (stereo not given)	TEAD-YAP block 49
COc1cc(C(=O)Nc2ccc(NC(=O)c3ccc(F)cc3)nc2)cc(OC)c1OC	none
O=C(Nc1nc(-c2ccccc2)cs1)c1cc([N+](=O)[O-])ccc1Cl	TEAD-YAP block 33
OCc1ccccc1-c1cnc2ccc(NCc3cccs3)nn12	none
CC(C)c1nc(CN2CCOCC2)cc(=O)[nH]1	none
CN1CCN(C(=O)CCc2nc3cccnc3n2-c2ccccc2)CC1	none
N#Cc1c(-c2ccccc2)nc(SCC(=O)Nc2cccc3ccccc23)[nH]c1=O	none
CCN(CC)CCn1c(=N)n(CC(=O)c2ccc(C)cc2)c2ccccc21	FBW7 act 3.3
c1ccc2c(c1)OCC(c1nc3ccc(-c4ncnc5[nH]ccc45)cc3[nH]1)O2 (stereo not given)	TEAD-YAP block 48.9
COc1cc(OC)cc(C(=O)NNC(=O)Nc2ccc(Cl)c(Cl)c2)c1	none
COc1cccc(/C=N/NC(=O)c2ccc(O)cc2O)c1O	TEAD-YAP block 42
Oc1cccc(-c2cnc3c(N4CCOCC4)nccn23)c1	TEAD-YAP block 80
Cn1c(=N)n(CC(=O)c2ccccc2)c2ccccc21	TEAD-YAP block 45
NC(=O)c1ccc(-c2nc3ncnc(Nc4ccc(Oc5ccccc5)cc4)c3[nH]2)cc1	none
COc1ccc(/C=N\NC(=O)c2ccc([N+](=O)[O-])cc2)cc1[N+](=O)[O-]	none
Cc1cc(N(CC(=O)NCc2ccncc2)S(C)(=O)=O)ccc1Br	none
Cn1nc(CC(=O)Nc2ccc(Br)cc2F)c2ccccc2c1=O	none
Cc1ccc(OCC(=O)NC(=S)Nc2ccccn2)c(Br)c1	TEAD-YAP block 88
c1ccc(-c2cnn3c(NCCc4cccnc4)ccnc23)cc1	TEAD-YAP block 80.0
COc1ccc(OCc2cccc(C(=O)O)c2)cc1	TEAD-YAP block 93.5
N#Cc1c(/N=C/N2CCCCC2)sc2c1CCCC2	none
COc1ccc(-n2ncc3c(Nc4cc(OC)c(OC)c(OC)c4)ncnc32)cc1	none
C=CCNC(=O)c1cc(-c2ccc(O)cc2)on1	TEAD-YAP block 34
Nc1cccc(-c2nc(Nc3ccc(N4CCOCC4)cc3)c3[nH]cnc3n2)c1	TEAD-YAP block 60
COc1ccc2cc3c(N)nn(C(=O)Cc4ccccc4OC)c3nc2c1	TEAD-YAP block 33
CCCOC(=O)c1cccc(NC(=O)COc2ccccc2Br)c1	TEAD-YAP block 50
COCCNc1ccc2ncc(-c3cccs3)n2n1	TEAD-YAP block 37
COc1ccc(CCn2c(C)cc(=O)c(C(=O)NCc3ccco3)c2C2CC2)cc1OC	none
O=C(CCN1CCc2ccccc21)c1ccc2c(c1)OCCO2	TEAD-YAP block 45
CCCCC[n+]1c(/C=C2\Sc3ccccc3N2CC)ccc2ccccc21	TEAD-YAP block 83
O=C(Nc1cccc(F)c1)c1ccc(Oc2ccccc2)cc1	none
Cc1ccc(N2NC3(CCCCCC3)NC2=S)cc1	none
N#Cc1ccc(C(=O)Nc2cc3ccccc3cc2NC(=O)c2ccc(C#N)cc2)cc1	none
O=C(CCc1ccccc1)Nc1ncc(Cc2ccccc2)s1	TEAD-YAP block 49
Cc1ccc2sc(-c3ccc(NC(=O)C(C)(C)C)cc3)nc2c1	TEAD-YAP block 37
CCN(CC)C(=O)C1CCCN(c2nc(Nc3cc(OC)c(OC)c(OC)c3)c3ncn(CCN4CCCC4=O)c3n2)C1 (stereo not given)	none
COc1cc(Br)cc(/C=N/NC(=O)c2cc(C)[nH]n2)c1O	MITF inh 55
O=C(CSc1nnnn1-c1cccc(F)c1)c1ccc2c(c1)OCCO2	TEAD-YAP block 78
OCCNc1nc(N2CCN(c3ccccn3)CC2)nc2c1ncn2-c1ccsc1	TEAD-YAP block 50.9
CC(=O)N(C)C1=C(N2CCCCC2)C(=O)c2ccccc2C1=O	TEAD-YAP block 91.2
O=C(c1cnc(N2CCN(c3ccccn3)CC2)c2ccccc12)N1CCN(Cc2ccc3c(c2)OCO3)CC1	TEAD-YAP block 57
CCCCN1CCN(c2ccc(C(F)(F)F)cn2)C1=O	none
Cc1cccc(NC(=O)c2ccc(N)cc2)n1	TEAD-YAP block 61
CCOCc1cc(CN2CCN(c3ccccc3)CC2)c(O)c2ncccc12	TEAD-YAP block 58.9, MITF inh 95.3
COc1ccc(-c2cnc3c(Nc4ccc(C(C)C)cc4)nccn23)cc1OC	none
CCCC(CCC)C(=O)Nc1cccnc1	none
Cc1c(C(=O)Nc2cccc(C(=O)O)c2)cccc1[N+](=O)[O-]	FBW7 act 3.5
COc1ccccc1Nc1c2c(nc3ccccc13)CCC2	TEAD-YAP block 53.9
CCOC(=O)c1[nH]c2c(c1C)C(=O)CC(c1ccc(F)cc1)C2 (stereo not given)	TEAD-YAP block 49, FBW7 act 2.3
Cc1ccc(C(=O)c2sc3nc(C)ccc3c2N)c(C)c1	TEAD-YAP block 37
Cc1ccc(-c2ncn(-c3ccc(Nc4ncc5cccc(-c6ccc(C)nc6)c5n4)cc3)n2)cn1	FBW7 act 2.3
Nc1nc(SCC(=O)Nc2cccc(S(N)(=O)=O)c2)n[nH]1	none
Nc1nccc(-c2ccc3nc(C4COc5ccc(C(=O)NCCc6cccnc6)cc5C4)[nH]c3c2)n1 (stereo not given)	FBW7 act 4.2
CCn1c(SCC(=O)Nc2ccc([N+](=O)[O-])cc2)nnc1-c1ccc(N)cc1	none
COC(=O)c1sc(N)c(C(=O)OC)c1COC(=O)c1c(C)noc1C	TEAD-YAP block 46.5
O=C(NCC1Cc2cc(-c3cccnc3)cc(F)c2O1)c1sccc1Cl (stereo not given)	none
CCOc1ccc(NC(=O)CN2C(=O)/C(=C3\SC(N4CCOCC4)=NC3=O)c3ccccc32)cc1	FBW7 act 8.4
CC(=O)c1ccc(N2CCN(c3ncnc4c3c(-c3ccccc3)cn4-c3cccc(C(F)(F)F)c3)CC2)cc1	none
CCN(CC)Cc1ccc(C(=O)NCc2cnc3ccccc3c2)c(=O)[nH]1	none
Cc1nn(C)c(C)c1-c1cccc(C(N)=O)c1	none
OCCNc1nc(N2CCN(c3ccccn3)CC2)nc2c1ncn2-c1ccccc1	TEAD-YAP block 42.5
CCOc1ccccc1-c1cc(C(=O)N/N=C(/C)c2ccc(OC)c(OC)c2)[nH]n1	TEAD-YAP block 39.5
Cc1ccc(C)c(NC(=O)Nc2nnc(N3CCC(C)CC3)s2)c1	none
C/C(=N\NC(=O)c1cc(C)nc2ccccc12)c1ccccc1O	TEAD-YAP block 53
Fc1ccc(N2CCN(Cc3cccnc3)CC2)cc1	none
COc1ccc(Cl)cc1C(=O)Nc1c2c(nn1-c1ccccc1C)CS(=O)(=O)C2	none
CCCNc1nc(SCc2ccc(Cl)cc2)nnc1C	none
CCOC(=O)c1c(C)c(C(=O)Nc2ccc(OC)cc2)c(C)n1CC	TEAD-YAP block 47
O=C(NC1CCN(Cc2ccccc2)CC1)c1cnc(NC2CCN(Cc3ccccc3)CC2)s1	none
